A structure can be active in one record and inactive in another. The source made the active and inactive calls. How the source made its calls: active means hit-call score of the fitted dose curve at least 0.9, where 1 is the maximum; inactive means score below 0.9.
Tests used:
[1] = APR_HepG2_NuclearSize_72hr: Apredica 72-hour HepG2 Assay for Nuclear Size (AID 2282925); settings: high-content imaging, actives raise or lower the signal
Summary of the method: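 Read-out: nuclear diameter from Hoechst 33342 images (ArrayScan, 20x, six fields/well), via cell-cycle image analysis. HepG2 were dosed 0.39–200 uM for 72 hr in 0.5% DMSO. Bidirectional fit relative to DMSO.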

[2] = ATG_CRE_CIS: Attagene CIS-FACTORIAL HepG2 Assay for human cAMP Responsive Element (CRE) binding protein 3 (AID 2282926); settings: HepG2 CRE cis-reporter, Attagene multiplexed mRNA; actives raise or lower the signal
Summary of the method: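 Assay format: transient reporter transfection of HepG2, 24 h treatment, total RNA isolation with DNase I step. Reporter abundance read by fluorescence after PCR and capillary separation; DMSO-normalised gain or loss fitting.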

[3] = molecular target: CCAAT/enhancer-binding protein beta (Homo sapiens) (UniProt P17676); assay: ATG_C_EBP_CIS: Attagene CIS-FACTORIAL HepG2 Assay for human CCAAT/Enhancer Binding Protein (C/EBP) beta (AID 2282927); settings: HepG2 Attagene cis-factorial transcription factor reporter; actives raise or lower the signal
CCAAT/enhancer-binding protein beta (Homo sapiens), sequence (P17676 whole entry, looked up): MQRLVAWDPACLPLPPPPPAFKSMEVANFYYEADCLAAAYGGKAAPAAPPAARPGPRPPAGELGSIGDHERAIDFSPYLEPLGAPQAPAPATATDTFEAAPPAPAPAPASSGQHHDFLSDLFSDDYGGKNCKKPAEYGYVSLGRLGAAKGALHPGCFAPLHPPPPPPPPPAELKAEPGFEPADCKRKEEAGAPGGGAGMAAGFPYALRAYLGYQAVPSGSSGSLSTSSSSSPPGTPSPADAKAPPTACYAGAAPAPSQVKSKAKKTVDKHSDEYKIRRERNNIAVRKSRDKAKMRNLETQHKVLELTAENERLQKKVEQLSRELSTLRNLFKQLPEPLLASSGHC
Summary of the method: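 HepG2, transient MRTU transfection, 24 h treatment. RT-PCR plus CE fluorescence; DMSO negative control, bidirectional fit.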

[4] = ATG_CMV_CIS: Attagene CIS-FACTORIAL HepG2 Assay for human CMV (Internal Marker) (AID 2282928); settings: HepG2 CMV promoter reporter, transcription factor profiling; actives raise or lower the signal;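 further: endpoint acts as a background internal control marker rather than a target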
Summary of the method: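 Fluorescence intensity of RT-PCR-derived reporter fragments, resolved by capillary electrophoresis, gives the signal. HepG2 liver cells bearing transfected cis-element reporters were treated 24 h; activity in either direction was fit relative to DMSO-treated controls.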

[5] = ATG_DR4_LXR_CIS: Attagene CIS-FACTORIAL HepG2 Assay for human Liver X Receptor (LXR), DR4 submotif (AID 2282929); settings: HepG2 Attagene DR4 cis-reporter, mRNA transcription; actives raise or lower the signal
Summary of the method: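 HepG2 cells transiently transfected with cis-promoter-driven multiplexed reporter units (DR4 element) were dosed for 24 h. Reporter mRNA was quantified by RT-PCR, fluorescent primer extension, HpaI digestion and capillary electrophoresis; bidirectional fitting versus DMSO baseline.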

[6] = molecular target: Aryl hydrocarbon receptor (Homo sapiens) (UniProt P35869); assay: ATG_Ahr_CIS: Attagene CIS-FACTORIAL HepG2 Assay for human Aryl Hydrocarbon Receptor (Ahr) (AID 2282930); settings: HepG2 AhR cis-factorial reporter transcription; actives raise or lower the signal
Aryl hydrocarbon receptor (Homo sapiens), sequence (P35869 whole entry, looked up): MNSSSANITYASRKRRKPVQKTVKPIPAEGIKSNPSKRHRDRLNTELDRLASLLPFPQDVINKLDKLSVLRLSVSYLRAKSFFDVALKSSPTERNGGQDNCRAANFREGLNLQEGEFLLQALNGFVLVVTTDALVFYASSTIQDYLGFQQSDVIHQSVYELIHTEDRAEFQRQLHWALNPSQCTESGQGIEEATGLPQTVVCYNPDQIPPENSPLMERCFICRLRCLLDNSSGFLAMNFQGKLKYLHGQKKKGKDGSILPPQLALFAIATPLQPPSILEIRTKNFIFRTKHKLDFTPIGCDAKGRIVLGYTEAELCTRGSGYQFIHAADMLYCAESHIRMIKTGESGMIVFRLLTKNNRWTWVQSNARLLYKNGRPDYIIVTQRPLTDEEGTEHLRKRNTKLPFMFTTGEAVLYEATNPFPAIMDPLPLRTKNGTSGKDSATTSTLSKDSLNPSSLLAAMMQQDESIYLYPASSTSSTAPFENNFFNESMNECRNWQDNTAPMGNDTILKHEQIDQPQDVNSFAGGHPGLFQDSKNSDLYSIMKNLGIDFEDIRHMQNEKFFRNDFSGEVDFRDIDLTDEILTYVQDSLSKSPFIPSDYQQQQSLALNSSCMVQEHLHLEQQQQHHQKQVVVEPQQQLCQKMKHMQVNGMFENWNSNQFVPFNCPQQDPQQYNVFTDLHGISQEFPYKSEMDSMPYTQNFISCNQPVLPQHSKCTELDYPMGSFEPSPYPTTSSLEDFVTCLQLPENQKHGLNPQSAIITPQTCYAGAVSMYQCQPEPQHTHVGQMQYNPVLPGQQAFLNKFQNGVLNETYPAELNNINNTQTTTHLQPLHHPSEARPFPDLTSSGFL
Summary of the method: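 Endogenous factor activity is tracked through cis-promoter reporter units transfected into HepG2 cells. Transcript levels at 24 h are read by fluorescent RT-PCR and capillary electrophoresis, with activity in either direction scored relative to DMSO.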

[7] = ATG_AP_1_CIS: Attagene CIS-FACTORIAL HepG2 Assay for human Activator Protein 1 (AP-1) (AID 2282931); settings: HepG2 Attagene cis-factorial AP-1 reporter mRNA; actives raise or lower the signal
Summary of the method: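 HepG2 cells transiently transfected with cis-element-driven multiplex reporter units; 24 h compound exposure. Reporter mRNA quantified by RT-PCR, FAM-labelled fragments resolved by capillary electrophoresis; bidirectional fit versus DMSO baseline.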

[8] = ATG_AP_2_CIS: Attagene CIS-FACTORIAL HepG2 Assay for human Activator Protein 2 (AP-2) (AID 2282932); settings: HepG2 AP-2 cis-reporter, Attagene transcription factor profiling; actives raise or lower the signal
Summary of the method: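 Liver-derived HepG2 line, cis-reporter system measuring endogenous factors; 24 h dosing; reporter mRNA detected by fluorescent RT-PCR and capillary electrophoresis.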

[9] = ATG_BRE_CIS: Attagene CIS-FACTORIAL HepG2 Assay for human Bone Morphogenetic Protein (BMP) Response Element (BRE) (AID 2282933); settings: HepG2 BMP response element reporter, Attagene transcription factor profiling; actives raise or lower the signal
Summary of the method: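 HepG2 cells transiently transfected with CIS reporter units (endogenous TF activity, BMP response element), dosed 24 h. Reporter mRNA quantified by RT-PCR, fluorescent labelling and capillary electrophoresis; bidirectional fit vs DMSO baseline.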

[10] = molecular target: Retinoic acid receptor alpha (Homo sapiens) (UniProt P10276); assay: ATG_DR5_RAR_CIS: Attagene CIS-FACTORIAL HepG2 Assay for human Retinoic Acid Receptor Alpha (RARE), DR5 submotif (AID 2282934); settings: HepG2 Attagene cis-factorial RARE DR5 reporter, mRNA; actives raise or lower the signal;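 on AC50: reporter responds to endogenous RAR alpha beta and gamma in HepG2 not RARA alone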
Retinoic acid receptor alpha (Homo sapiens), sequence (P10276 whole entry, looked up): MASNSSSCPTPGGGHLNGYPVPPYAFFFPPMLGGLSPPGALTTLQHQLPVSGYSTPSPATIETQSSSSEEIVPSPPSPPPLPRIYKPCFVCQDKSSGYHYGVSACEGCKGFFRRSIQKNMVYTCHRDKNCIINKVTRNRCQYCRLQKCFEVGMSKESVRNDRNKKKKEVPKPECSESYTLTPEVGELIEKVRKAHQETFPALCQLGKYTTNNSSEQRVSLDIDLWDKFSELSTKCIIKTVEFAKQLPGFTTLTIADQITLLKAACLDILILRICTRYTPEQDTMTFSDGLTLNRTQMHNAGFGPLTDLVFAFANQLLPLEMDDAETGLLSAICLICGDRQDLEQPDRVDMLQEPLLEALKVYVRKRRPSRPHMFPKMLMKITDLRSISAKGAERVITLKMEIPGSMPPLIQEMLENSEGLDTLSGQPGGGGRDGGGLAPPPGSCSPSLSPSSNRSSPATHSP
Summary of the method: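 After 24 h of chemical exposure, transiently transfected HepG2 cells were lysed for total RNA; the DR5-regulated reporter transcript was quantified via RT-PCR and capillary electrophoresis, with activity fitted bidirectionally against DMSO.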

[11] = molecular target: Transcription factor E2F1 (Homo sapiens) (UniProt Q01094); assay: ATG_E2F_CIS: Attagene CIS-FACTORIAL HepG2 Assay for human E2F Transcription Factor 1 (AID 2282935); settings: HepG2 Attagene cis-reporter, E2F reporter RNA transcripts; actives raise or lower the signal
Transcription factor E2F1 (Homo sapiens), sequence (Q01094 whole entry, looked up): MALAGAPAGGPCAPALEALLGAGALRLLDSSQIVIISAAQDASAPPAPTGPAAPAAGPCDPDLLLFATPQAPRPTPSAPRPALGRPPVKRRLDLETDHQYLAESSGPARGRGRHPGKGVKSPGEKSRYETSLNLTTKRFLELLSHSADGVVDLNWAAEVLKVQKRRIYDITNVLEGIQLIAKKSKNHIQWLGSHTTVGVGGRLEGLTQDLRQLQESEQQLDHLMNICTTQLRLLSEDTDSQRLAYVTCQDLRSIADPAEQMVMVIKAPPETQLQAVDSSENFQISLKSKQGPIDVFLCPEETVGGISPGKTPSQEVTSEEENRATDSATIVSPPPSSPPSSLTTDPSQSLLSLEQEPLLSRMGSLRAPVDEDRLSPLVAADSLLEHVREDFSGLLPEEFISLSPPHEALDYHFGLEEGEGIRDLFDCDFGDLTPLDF
Summary of the method: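 Liver-derived HepG2 cells expressing transfected promoter-driven reporter units received test chemical for 24 hours. Signal gains or losses were fitted bidirectionally against DMSO.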

[12] = ATG_E_Box_CIS: Attagene CIS-FACTORIAL HepG2 Assay for human Enhancer Box (E-box) (AID 2282936); settings: HepG2 E-box cis-reporter transcription, actives raise or lower the signal
Summary of the method: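 In this cell-based setup, HepG2 cells bearing transfected promoter-driven reporter units were exposed to chemicals for 24 h; reporter transcripts were amplified, 6-FAM-labelled, cut with HpaI and sized by capillary electrophoresis.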

[13] = ATG_EGR_CIS: Attagene CIS-FACTORIAL HepG2 Assay for human Early Growth Response 1 (EGR1) (AID 2282938); settings: HepG2 Attagene CIS-FACTORIAL EGR reporter mRNA; actives raise or lower the signal
Summary of the method: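 HepG2 cells transiently transfected with cis-promoter-driven multiplexed reporter transcription units; reporter mRNA measured 24 h after compound dosing by RT-PCR, 6-FAM primer extension, HpaI digestion and capillary electrophoresis. Bidirectional fit versus DMSO baseline.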

[14] = ATG_M_19_CIS: Attagene CIS-FACTORIAL HepG2 Assay for M19 Transcription Factor (Internal Marker) (AID 2282939); settings: HepG2 Attagene CIS-FACTORIAL M19 internal marker reporter; actives raise or lower the signal
Summary of the method: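 HepG2 cells transiently transfected with cis-regulated multiplexed reporter units, dosed 24 h. Reporter mRNA quantified by RT-PCR and capillary electrophoresis; internal background marker fitted bidirectionally versus DMSO.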

[15] = ATG_ERE_CIS: Attagene CIS-FACTORIAL HepG2 Assay for Estrogen Response Element (ERE) (AID 2282940); settings: HepG2 ERE cis-reporter, Attagene RNA transcript; actives raise or lower the signal
Summary of the method: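 HepG2 cells transiently transfected with multiplexed cis-element reporter units, measuring endogenous transcription factor activity; ERE reporter mRNA quantified after 24 h exposure by RT-PCR, fluorescent labelling, HpaI digestion and capillary electrophoresis. Bidirectional change versus DMSO.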

[16] = ATG_Ets_CIS: Attagene CIS-FACTORIAL HepG2 Assay for human Erythroblast Transformation Specific (ETS) (AID 2282941); settings: HepG2 ETS cis-reporter transcription, actives raise or lower the signal
Summary of the method: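 Multiplexed reporter transcript profiling: HepG2, 24 h treatment, total RNA to cDNA, PCR, 6-FAM labelling, HpaI cut, capillary electrophoresis. Gain- or loss-of-signal fitted against DMSO.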

[17] = molecular target: Hepatocyte nuclear factor 3-beta (Homo sapiens) (UniProt Q9Y261); assay: ATG_FoxA2_CIS: Attagene CIS-FACTORIAL HepG2 Assay for human Forkhead box A2 (FOXA2) (AID 2282942); settings: HepG2 cis-reporter transcription factor activity, 24 h; actives raise or lower the signal
Hepatocyte nuclear factor 3-beta (Homo sapiens), sequence (Q9Y261 whole entry, looked up): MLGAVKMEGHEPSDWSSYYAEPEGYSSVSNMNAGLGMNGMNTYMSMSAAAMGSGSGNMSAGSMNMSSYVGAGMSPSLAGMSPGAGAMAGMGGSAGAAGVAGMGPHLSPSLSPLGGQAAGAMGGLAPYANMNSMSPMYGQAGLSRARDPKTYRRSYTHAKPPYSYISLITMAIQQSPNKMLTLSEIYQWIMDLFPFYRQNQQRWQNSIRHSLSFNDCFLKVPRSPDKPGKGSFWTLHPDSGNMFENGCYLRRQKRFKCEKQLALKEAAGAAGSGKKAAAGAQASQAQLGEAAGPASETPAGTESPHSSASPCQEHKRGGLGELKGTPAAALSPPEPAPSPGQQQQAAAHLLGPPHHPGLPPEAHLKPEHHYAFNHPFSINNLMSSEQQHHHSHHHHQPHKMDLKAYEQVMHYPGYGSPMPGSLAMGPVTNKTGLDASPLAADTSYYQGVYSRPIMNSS
Summary of the method: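 HepG2 cells transiently transfected with multiple cis-regulated reporter transcription units, dosed for 24 h. Reporter mRNA measured by RT-PCR, 6-FAM labelling, HpaI digestion and capillary electrophoresis; bidirectional fitting against DMSO baseline.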

[18] = ATG_FoxO_CIS: Attagene CIS-FACTORIAL HepG2 Assay for human Forkhead box O (FoxO) (AID 2282943); settings: HepG2 Attagene cis-reporter, FoxO element, mRNA; actives raise or lower the signal
Summary of the method: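 Transfected HepG2 reporter cells exposed to test chemical for 24 h; reporter RNA measured by reverse transcription, PCR and fluorescent capillary electrophoresis; curves fitted for increases and decreases against DMSO.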

[19] = ATG_GATA_CIS: Attagene CIS-FACTORIAL HepG2 Assay for human GATA Binding Protein (AID 2282944); settings: HepG2 GATA cis-element reporter, Attagene multiplex mRNA; actives raise or lower the signal
Summary of the method: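 HepG2 cells transiently transfected with multiplexed cis-element reporter units measure endogenous GATA activity; after 24 h compound exposure, reporter mRNA quantified by RT-PCR and capillary electrophoresis. Changes fitted in both directions vs DMSO.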

Measured: AC50

NC(=O)N1C(=O)C(C(=O)c2cc(Cl)cs2)c2cc(F)c(Cl)cc21 (stereo not drawn)
inactive: [1] | [2] | [3] | [4] | [5] | [6] | [7] | [8] | [9] | [10] | [11] | [12] | [13] | [14] | [15] | [16] | [17] | [18] | [19]

CN1CCN(c2ccccc2/C=C2\SCCN(c3ccc(Cl)c(Cl)c3)C2=O)CC1
active: [1] 5.01 µM
inactive: [2] | [3] | [4] | [5] | [6] | [7] | [8] | [9] | [10] | [11] | [12] | [13] | [14] | [15] | [16] | [17] | [18] | [19]

CC(=O)NC1(c2cccc(F)c2)CCN(CC[C@@]2(c3ccc(Cl)c(Cl)c3)CN(c3ccccc3)C(=O)CO2)CC1
active: [2] 46.6 µM | [3] 54.7 µM | [4] 45.2 µM | [5] 37.2 µM | [7] 14.5 µM | [9] 61.8 µM | [10] 62 µM | [13] 28.5 µM | [15] 33 µM | [16] 51.9 µM
inactive: [1] | [6] | [8] | [11] | [12] | [14] | [17] | [18] | [19]

CN1CCC[C@H]1c1cccnc1
inactive: [1] | [2] | [3] | [4] | [5] | [6] | [7] | [8] | [9] | [11] | [12] | [13] | [14] | [15] | [16] | [17] | [18] | [19]
active: [15] 49.4 µM

CCCCCCCCCCCCCCCS(=O)(=O)Oc1ccccc1
inactive: [1] | [2] | [3] | [4] | [5] | [6] | [7] | [8] | [9] | [10] | [11] | [12] | [13] | [14] | [15] | [16] | [17] | [18] | [19]

CCN(CC)CCNc1ccc(CNC=O)c2sc3ccc(OC)cc3c(=O)c12
active: [2] 0.53 µM | [3] 0.879 µM | [7] 0.216 µM | [8] 0.496 µM | [9] 0.505 µM | [10] 0.457 µM | [15] 0.722 µM | [16] 1.42 µM
inactive: [1] | [4] | [5] | [6] | [11] | [12] | [13] | [14] | [17] | [18] | [19]

CCOC(=O)CC(O)(CC(=O)OCC)C(=O)OCC
inactive: [1] | [2] | [3] | [4] | [5] | [6] | [7] | [8] | [9] | [10] | [11] | [12] | [13] | [14] | [15] | [16] | [17] | [18] | [19]
